# High-throughput results (PubChem)
# In the library only some 6.6% were active in any assay of this set; here they are far more common.
# HT1080-NT tox – kills 2HG-producing HT-1080-NT fibrosarcoma cells; HT-1080-NT fibrosarcoma viability, CellTiter-Glo ATP luminescence, 48 h; Potency, µM (titrated, usually from 46.1 µM), for inactives: at the top dose activity, negative = less viability, hits mostly cytotoxic; 1.6% of 360,000 active; AID 686970;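 also: NT is the 2HG producing partner of a matched IDH1 knockdown line; 0% = DMSO-treated cells and -100% = media-only wells without cells; nearly all actives have a fitted effect of over 55% in size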
#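 Toxicity toward the 2HG-producing NT line was scored as %Activity, normalised to DMSO and no-cell wells, from CellTiter-Glo luminescence after 48 hours' treatment.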
# HepG2 tox-1 – counter-screen for TGF-b inhibitors: cytotoxicity in HepG2 cells; HepG2 CAGA-GFP viability, ATP luminescence, 18 h; Potency, µM (titrated, usually from 46.1 µM), inactives show at the top dose activity change, negative = cytotoxicity, actives largely listed as cytotoxic; 0.76% of 410,000 active
#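 HepG2 CAGA-GFP cells (1000/well, DMEM with 1% FBS) received compound, then TGF-beta at 500 pg/mL final, and were incubated 18 hours at 37 degrees C. Viability was read by CellTiter-Glo luminescence. Media-only wells were set as complete cell-killing and DMSO as no toxicity.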
# TGFb inhibitor – inhibitors of TGF-b signaling; HepG2 CAGA-GFP TGF-b/SMAD3 reporter, GFP fluorescence, 18 h; TGF-beta stimulated, 500 pg/mL final; Potency, µM (titrated, usually from 46.1 µM), for inactives: at the top dose activity, negative = inhibition, hits mostly inhibitors; 1.2% of 410,000 active; also: % is scaled to controls: 0 for no effect and ±100 for the full control effect; nearly all actives have a fitted effect of over 65% in size
#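 Smad-responsive CAGA-GFP expression was quantified in HEPG2 cells exposed to compounds and 500 pg/mL final TGF-beta for 18 h at 37 degrees C; unstimulated wells defined full inhibition.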
# KB-3-1 cytotox – kills parental KB-3-1 adenocarcinoma cells; Potency, µM (doses to about 46.1 µM), usual class: cytotoxic; AID 1347075; KB-3-1 viability, CellTiter-Glo ATP luminescence, 72 h; 1.4% of 400,000 active; also: % is scaled to controls: 0 for no effect and ±100 for the full control effect; nearly all actives have a fitted effect of over 60% in size
#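 Multi-concentration cytotoxicity screen in KB-3-1 cells grown in DMEM lacking phenol red with 10% FBS. After 72 h at 37 °C with compound, ATP-dependent luminescence was recorded.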
# HT1080 IDH1KD tx – HT-1080 IDH1 knockdown cell toxicity (counter line); HT-1080 IDH1 knockdown viability, ATP luminescence, 48 h; Potency, µM (series often up to 46.1 µM), inactives show at the top dose activity, negative = toxicity, actives largely listed as cytotoxic; 2% of 360,000 active;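 also: 0% = DMSO wells and -100% = cell-free medium wells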
#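 After a 2 h attachment period, IDH1KD HT-1080 cells took pin-transferred compound for 48 h at 37 °C; ATP-based luminescence after 10 min room-temperature reagent incubation reported viability.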
# KB-V1 cytotox – kills drug-selected multidrug resistant KB-V1 cells; 3.4% of 400,000 active; Potency, µM (top dose mostly 46.1 µM), hits mostly cytotoxic; KB-V1 MDR cells viability, CellTiter-Glo, 72 h; also: % is scaled to controls: 0 for no effect and ±100 for the full control effect; nearly all actives have a fitted effect of over 60% in size
#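 Cytotoxicity via CellTiter-Glo luminescence after 72 h compound exposure at 37 degrees C. Cells: drug-selected KB-V1 line, DMEM phenol-red free plus 10% FBS. Compounds tested at multiple concentrations; normalized data fitted to concentration-effect curves.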
# TGFb confirm – confirmation of TGF-b signaling inhibitors in HepG2 reporter cells; 63% of 1,600 active; HepG2 CAGA-GFP TGF-b reporter, GFP fluorescence, 18 h; cells stimulated with TGF-beta, 500 pg/mL; Potency, µM (highest dose often 46.1 µM), for the others: at the highest dose activity, negative = inhibition, hits mostly inhibitors; shares compounds with TGFb inhibitor; AID 720534; also: % is scaled to controls: 0 for no effect and ±100 for the full control effect; nearly all actives have a fitted effect of over 65% in size
# HepG2 tox-2 – counter-screen for TGF-b inhibitors: cytotoxicity in HepG2 cells; shares compounds with TGFb inhibitor; HepG2 CAGA-GFP viability, ATP luminescence, 18 h; cells stimulated with TGF-beta, 500 pg/mL; Potency, µM (doses to about 46.1 µM), without a hit: top-dose activity, negative = cytotoxicity, hits mostly inhibitors; 27% of 1,600 active; AID 720535; also: % is scaled to controls: 0 for no effect and ±100 for the full control effect; nearly all actives have a fitted effect of over 70% in size
# TGFb CCL64 inh – orthogonal confirmation of TGF-b inhibitors in CCL64 cells. shares compounds with TGFb inhibitor. CCL64 CAGA-GFP reporter, TGF-b stimulated, GFP fluorescence, 18 h. Potency, µM (series often up to 46.1 µM), for the others: top-dose activity, negative = inhibition, usual class: inhibitors. 41% of 1,600 active. AID 720536; also: nearly all actives have a fitted effect of over 65% in size
# TGFb COP inh – blocks TGF-b signaling in HepG2 COP reporter; shares compounds with TGFb inhibitor; HepG2 COP-GFP TGF-b reporter, GFP fluorescence, 18 h; cells stimulated by added recombinant TGF-beta; Potency, µM (doses to about 46.1 µM), inactives show at the highest dose activity, negative = inhibition, hits mostly inhibitors; 3% of 1,600 active; also: nearly all actives have a fitted effect of over 70% in size
# * marks the source's active call; other numbers are inactive results; i = inactive; ? = inconclusive; . = not tested or not shown. Calls follow the shape of the dose curve; as a rule, active = well fitted curve in the direction sought with a large enough effect; inconclusive = small, poorly fitted or top-dose-only effect, or another doubt; inactive = no such curve, though single readings can be large; an effect the other way counts as inactive or inconclusive. Potency is read from the fitted curve at half-maximal effect.
SMILES,HT1080-NT tox,HepG2 tox-1,TGFb inhibitor,KB-3-1 cytotox,HT1080 IDH1KD tx,KB-V1 cytotox,TGFb confirm,HepG2 tox-2,TGFb CCL64 inh,TGFb COP inh
COc1ccc(C(=O)Nc2ccccc2-c2ccccc2)cc1Cl,-4.4%,5.0%,-13.5%,i,-1.7%,i,.,.,.,.
CN(C)S(=O)(=O)c1cc(NC(=O)CSc2nn(-c3ccc(Cl)cc3)c(=S)s2)ccc1Cl,?,4.1%,11.2µM*,?,?,16.4µM*,3.66µM*,?,?,45.4%
O=C1N(c2ccccc2)C[C@@H]2C[C@@H](c3cc4ccccc4o3)N3CCC[C@@]123,?,2.4%,0.126µM*,?,0.581µM*,?,0.058µM*,?,0.581µM*,17.9%
O=C(N/N=C/c1cn(Cc2ccccc2)c2ccccc12)c1ccncc1,-8.7%,0.0%,?,i,-18.0%,?,1.16µM*,2.31µM*,3.6%,-21.6%
COc1ccc(CCCc2nc3ccccc3[nH]2)cc1,-0.3%,-9.9%,0.4%,i,-2.2%,i,.,.,.,.
CCc1nc(N)nc(N)c1-c1ccc(N(C)Cc2ccccc2)c([N+](=O)[O-])c1,?,-37.7%,0.708µM*,4.11µM*,0.651µM*,1.84µM*,?,0.291µM*,29.1µM*,82.3%
CCCn1c(C(C)NC(C)=O)nc2ccccc21 (stereo not drawn),-1.4%,8.8%,1.8%,i,4.9%,i,.,.,.,.
O=S(=O)(c1cc(F)ccc1F)N1CCN(c2ncnc3ccccc23)CC1,?,-39.0%,12.6µM*,5.17µM*,?,9.2µM*,8.2µM*,-27.3%,-14.7%,-3.6%
CC(C)OCCCN1C(=O)c2[nH]nc(-c3ccccc3O)c2C1c1ccc(OCc2ccccc2)cc1 (stereo not drawn),.,-95.0%,?,.,.,.,.,.,.,.
CSc1ncnc2c1ncn2CCCN1CCN(C(=O)C2CC2)CC1,5.9%,-0.5%,5.9%,i,8.6%,i,.,.,.,.
NC1=NC[C@H](Cc2ccc(O)cc2)N1CCc1cc(C(F)(F)F)cc(C(F)(F)F)c1,-0.9%,-3.9%,1.12µM*,i,2.1%,i,0.2%,-5.4%,3.0%,3.3%
Cc1ccc2c(c1)CCCN2C(=O)c1cnn2c1NC(=C1CC1)C=C2C(F)F,.,-8.8%,-12.6%,?,.,?,.,.,.,.
CCOC(=O)c1ccc(CNc2ncnc3nc[nH]c23)cc1,.,-10.3%,?,i,.,i,.,.,.,.
Cc1ccc(NC(=O)C2CCCN(S(=O)(=O)c3c(C)nn(C)c3C)C2)c(C)c1 (stereo not drawn),.,-16.1%,?,i,.,i,.,.,.,.
O=C(C1CCC(CNS(=O)(=O)c2cccc3nsnc23)CC1)N1CC=C(c2ccccc2)CC1 (stereo not drawn),-13.5%,-52.2%,8.91µM*,?,?,i,?,?,?,11.6%
CC(CN1CCN(Cc2ccccc2)CC1)c1ccccc1 (stereo not drawn),10.1%,21.8%,2.4%,i,-1.0%,i,.,.,.,.
CC1CCN(S(=O)(=O)c2ccc3c(ccc(=O)n3CC(=O)Nc3ccc(C(C)C)cc3)c2)CC1,.,-3.3%,-0.2%,i,.,?,.,.,.,.
O=C(CSC1=Nc2ccccc2N=C(c2ccc(F)cc2)C1)Nc1cccc(C(F)(F)F)c1,.,-35.3%,?,i,.,i,.,.,.,.
CC(C)(C)c1ccc(OCCNC(=S)Nc2ccccc2)cc1,?,2.8%,14.1µM*,i,16.4µM*,?,?,?,?,46.4%
O=C(Oc1c(CN2CCOCC2)cc(Cl)c2cccnc12)c1cccs1,2.91µM*,-62.1%,7.08µM*,?,3.66µM*,?,?,?,16.4µM*,14.4%
COc1ccc(Nc2nccc(-c3cccc(N)c3)n2)cc1,?,-11.3%,10µM*,?,?,?,8.2µM*,5.8µM*,8.2µM*,43.4%
O=C(CN1C(=O)NC2(CCCCC2)C1=O)N1CCN(S(=O)(=O)c2ccccc2)CC1,9.7%,-6.7%,7.1%,i,9.2%,i,.,.,.,.
Cc1nc(N=C(N)N)nc2ccccc12,-3.9%,-0.9%,12.6µM*,8.2µM*,?,?,16.4µM*,?,-1.2%,21.0%
N#Cc1cc(-c2ccccc2)cnc1Cl,-1.8%,-21.4%,-17.1%,i,-17.5%,i,.,.,.,.
COc1ccc(-c2nnn(CC(=O)N3CCN(c4ccc(F)cc4)CC3)n2)cc1,6.7%,-0.5%,-5.9%,i,-1.6%,i,.,.,.,.
CCOC(=O)N=Nc1c2ccccc2c2nc3no[nH]c3nc12,1.16µM*,0.794µM*,0.708µM*,1.46µM*,1.03µM*,2.91µM*,0.651µM*,0.731µM*,1.3µM*,0.731µM*
CCc1nc2ccccc2c(C(=O)OCC(=O)Nc2cccc(S(=O)(=O)NC3=NCCCCC3)c2)c1C,?,-22.2%,11.2µM*,?,?,i,7.31µM*,?,?,21.2%
CCN(CC)C(=S)NC(=O)c1ccc(OC)c(Br)c1,-18.0%,14.3%,21.5%,i,-6.9%,i,.,.,.,.
